The text below walks through data of PubChem BioAssay (NCI).

About 83,000 compounds went through this panel and 20% of them were active in at least one assay; those are over-represented in the sample as a whole.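 Cells were grown in 96-well plates and exposed to the test compound at a single concentration for 48 hours; results are reported as percent growth, with values below 10 considered active.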 Unmarked numbers belong to inactive results. Activity calls are given as the source filed them.

Among the test systems are HCT-15 colon; HT29 colon; SNB-75 CNS; SNB-19 CNS; U251 CNS; PC-3 prostate; SK-MEL-5 melanoma; UACC-62 melanoma; LOX IMVI melanoma; SK-MEL-28 melanoma; SK-MEL-2 melanoma; EKVX NSCLC; SN12C renal; UO-31 renal; TK-10 renal; ACHN renal; CAKI-1 renal; A498 renal; CCRF-CEM leukemia; MOLT-4 leukemia.
What all share (test): NCI-60 one-dose screen, 48 h (100 = growth as untreated, 0 = no growth, -100 = all killed)
What all share (details): 10 µM unless noted

On to `O=C(Cn1cc(-c2ccccc2)nn1)Nc1nc(-c2ccc(Cl)cc2)cs1`, for which the growth is 94.4% in the assay on HCT-15 colon; 102% with HT29 colon; 103% in the assay with SNB-75 CNS; 94.7% in the assay with SNB-19 CNS; 105% with U251 CNS; 101% with PC-3 prostate. The growth is 94.5% in the assay on SK-MEL-5 melanoma; 76.1% in the assay on UACC-62 melanoma; 101% in the assay with LOX IMVI melanoma; 108% with SK-MEL-28 melanoma; 103% in the assay on SK-MEL-2 melanoma; 98% in the assay on EKVX NSCLC. Moreover, the growth with SN12C renal is 96.2%; with UO-31 renal it was 91%; in the assay on TK-10 renal, 76.1%; in the assay on ACHN renal, 112%; in the assay with CAKI-1 renal, 107%; in the assay with A498 renal, 80.7%. The growth in the assay with CCRF-CEM leukemia is 103%; in the assay with MOLT-4 leukemia, 97.8%.
In the case of `CC1(C)NCCC[C@]2(C)[C@H]3C/C(=N\O)C4[C@@H]5C[C@@](C)(CO)CC[C@]5(C)CC[C@@]4(C)[C@]3(C)CC[C@@H]12` (some centres undefined), the growth was 93.1% in the assay on HCT-15 colon; 88.9% with HT29 colon; 75.1% in the assay on SNB-75 CNS; 96.6% in the assay on SNB-19 CNS; 87.3% with U251 CNS; 88.9% in the assay with PC-3 prostate. Besides, the growth in the assay on SK-MEL-5 melanoma is 98.7%; with UACC-62 melanoma, 95.2%; in the assay on LOX IMVI melanoma, 101%; with SK-MEL-28 melanoma it was 103%; in the assay on SK-MEL-2 melanoma, 101%; in the assay with EKVX NSCLC, 108%. The growth in the assay on SN12C renal is 94.1%; with UO-31 renal, 90.2%; in the assay on TK-10 renal it was 107%; in the assay with ACHN renal, 101%; in the assay with CAKI-1 renal, 85.8%; in the assay with A498 renal, 96.1%. Further, the growth with CCRF-CEM leukemia was 91.9%; in the assay with MOLT-4 leukemia, 80.5%.
Regarding `N#Cc1ccccc1Cn1c2nc(=N)c3ccccc3c-2nc2ccccc21`, the growth is 41.5% in the assay on HCT-15 colon; 15.4% with HT29 colon; 93.8% in the assay with SNB-75 CNS; 65.8% in the assay on SNB-19 CNS; 70.4% in the assay on U251 CNS; 56.8% with PC-3 prostate. The growth is 32.5% in the assay on SK-MEL-5 melanoma; 56.5% in the assay with UACC-62 melanoma; 51.1% in the assay with LOX IMVI melanoma; 90.2% in the assay on SK-MEL-28 melanoma; 87.9% in the assay on SK-MEL-2 melanoma; 49.4% in the assay on EKVX NSCLC. Moreover, the growth with SN12C renal is 61.5%; in the assay with UO-31 renal, 51.3%; in the assay on TK-10 renal it was 102%; in the assay on ACHN renal, 56.4%; in the assay with CAKI-1 renal, 50.9%; with A498 renal, 69.7%. Further, the growth with CCRF-CEM leukemia was 70.6%.
Turning to `Cn1ccnc1C(=O)/C=C/c1ccc(CNC(=O)c2ccc(Cl)cc2)cc1`, the growth is -14.5% (active) in the assay on HCT-15 colon; -16.3% (active) in the assay with HT29 colon; 56% in the assay with SNB-75 CNS; 11.1% with SNB-19 CNS; 7.03% (active) in the assay on U251 CNS; 19.9% in the assay on PC-3 prostate. The growth with SK-MEL-5 melanoma is 32.6%; with UACC-62 melanoma it was 5.76% (active); with LOX IMVI melanoma, -89.2% (active); with SK-MEL-28 melanoma it was 45.2%; with SK-MEL-2 melanoma, 91.7%; with EKVX NSCLC it was 26.4%. Moreover, the growth is 17.3% in the assay on SN12C renal; -11.3% (active) in the assay on UO-31 renal; 21.3% with TK-10 renal; 2.81% (active) with ACHN renal; 35.9% with CAKI-1 renal; 21.1% with A498 renal. Also, the growth was 7.64% (active) in the assay with CCRF-CEM leukemia and 0.825% (active) in the assay with MOLT-4 leukemia.
`NC(N)=Nc1ccc(Oc2cccc(Nc3ccc(Cl)c(C(F)(F)F)c3)c2)cc1`: the growth in the assay with HCT-15 colon was 79.5%; with HT29 colon, 49%; in the assay on SNB-75 CNS it was 47.4%; in the assay with SNB-19 CNS, 24.8%; with U251 CNS it was -27.6% (active); in the assay on PC-3 prostate, 28.3%. Besides, the growth in the assay with SK-MEL-5 melanoma was 43.9%; in the assay on UACC-62 melanoma, 40.1%; in the assay with LOX IMVI melanoma it was -62.4% (active); with SK-MEL-28 melanoma, 67.7%; with SK-MEL-2 melanoma it was 83.7%; in the assay with EKVX NSCLC, 36.1%. The growth is 27.1% with SN12C renal; 76.2% in the assay on UO-31 renal; 82.6% in the assay on TK-10 renal; 74% with ACHN renal; 39.8% in the assay on CAKI-1 renal; 36.7% with A498 renal. Further, the results for the growth in the assay with CCRF-CEM leukemia and in the assay on MOLT-4 leukemia were 17.5% and 17.8%, respectively.
For `Cc1ccc(CSc2nc(-c3ccc(Cl)cc3)c(C#N)c(N3CCNCC3)n2)cc1`, the growth in the assay with HCT-15 colon is 76.2%; with HT29 colon, 58.4%; with SNB-75 CNS, 68.5%; in the assay with SNB-19 CNS, 84.7%; in the assay with U251 CNS, 65.4%; with PC-3 prostate, 63.5%. In addition, the growth is 74.2% in the assay with SK-MEL-5 melanoma; 105% with UACC-62 melanoma; 52.1% with LOX IMVI melanoma; 102% in the assay with SK-MEL-28 melanoma; 115% with SK-MEL-2 melanoma; 82.2% in the assay with EKVX NSCLC. Moreover, the growth was 77.8% with SN12C renal; 64.2% in the assay with UO-31 renal; 99.7% in the assay on TK-10 renal; 82.3% in the assay on ACHN renal; 64.9% in the assay on CAKI-1 renal; 17.6% with A498 renal. For the same molecule, the growth with CCRF-CEM leukemia was 65.6%; in the assay on MOLT-4 leukemia, 55.5%.
Consider `CC(=O)c1nnn(-c2c(C(=O)n3nc(C)cc3C)sc(=S)n2-c2ccccc2)c1C`, for which the growth with HCT-15 colon was 101%; in the assay on HT29 colon, 114%; in the assay with SNB-75 CNS it was 98.4%; in the assay with SNB-19 CNS, 99.1%; in the assay with U251 CNS, 109%; in the assay with PC-3 prostate, 98.2%. Also, the growth is 100% in the assay with SK-MEL-5 melanoma; 86.2% in the assay with UACC-62 melanoma; 98.8% with LOX IMVI melanoma; 112% with SK-MEL-28 melanoma; 108% with SK-MEL-2 melanoma; 90.7% in the assay with EKVX NSCLC. Further, the growth in the assay on SN12C renal is 103%; in the assay with UO-31 renal, 79.8%; with TK-10 renal, 138%; in the assay with ACHN renal, 102%; in the assay with CAKI-1 renal it was 91.8%; in the assay on A498 renal it was 94.9%. The growth is 101% in the assay with CCRF-CEM leukemia and 94.9% with MOLT-4 leukemia.
Regarding `COc1ccc(Cn2cc3c(c2-c2cc(OC)c(OC)c(OC)c2)CCc2c(CN4CCCC4)noc2-3)cc1`, the growth in the assay with HCT-15 colon was 21.1%; in the assay on HT29 colon it was 8.73% (active); in the assay on SNB-75 CNS it was -2.12% (active); in the assay with SNB-19 CNS, 22%; with U251 CNS, 22.4%; with PC-3 prostate, 29%. The growth in the assay on SK-MEL-5 melanoma is 20.7%; in the assay with UACC-62 melanoma it was 15.8%; in the assay with LOX IMVI melanoma it was 34.6%; in the assay with SK-MEL-28 melanoma, 60.9%; in the assay with SK-MEL-2 melanoma, 57.1%; in the assay on EKVX NSCLC, 38.1%. Moreover, the growth in the assay on SN12C renal was 36.6%; with UO-31 renal, 35.9%; in the assay on TK-10 renal it was 69.6%; in the assay on ACHN renal it was 45.7%; in the assay with CAKI-1 renal, 35.9%; with A498 renal, -1.61% (active). The growth with CCRF-CEM leukemia is 16.3%; in the assay with MOLT-4 leukemia it was 18.3%.
